In the library only some 1.6% were active in any assay of this set; here they are far more common.
KCNQ2 pot: potentiators of rat KCNQ2 potassium channel. O88943. CHO-K1 KCNQ2, FluxOR thallium flux fluorescence; hits give high values. B-score at 10 µM. 0.54% of 310,000 active. AID 2239;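 active = fluorescence ratio B-score at least 3 SD of library B-scores, with initial fluorescence B-score within 3 of them, cut at about 5.3 in these data; same plate scores as AID 2156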;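 also: B-score of peak minus minimum over baseline fluorescence ratio after K+ and Tl+ stimulus; positive B-score means potentiation of KCNQ2 with more thallium influx and brighter signal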
KCNQ2 inh: KCNQ2 (rat) channel inhibition. O88943. CHO-K1 KCNQ2, FluxOR thallium flux, 20 min; hits give low values. B-score at 10 µM. 1.1% of 310,000 active;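 active = fluorescence ratio B-score at most minus 3 library SDs, with starting brightness B-score within 2 library SDs, cut at about -5.5 in these data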
Kir21 conf inh: confirmation of mouse Kir2.1 potassium channel inhibitors | shares compounds with KCNQ2 pot | Kir2.1-expressing cells, FluxOR thallium flux fluorescence; hits give low values | Tl flux remaining, % of negative control (hits give low values), % at 10 µM | 41% of 2,300 active | AID 2032;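 active = Primary-screen hit whose thallium flux fell at least 3 control SD below untreated wells in both duplicates, with normal baseline fluorescence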
HEK293 Tl flux: alters thallium flux in parental HEK293 cells, Kir2.1 counter-screen; shares compounds with KCNQ2 pot; FluxOR thallium flux fluorescence; 0% = unstimulated blank wells; FluxOR signal as % of negative control (100 = no effect), % at 10 µM; 19% of 2,300 active;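 active = dye signal at least 3 control SD above or below untreated wells in both duplicates, raw fluorescence within 3, either direction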;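 also: percent is based on the flux ratio of peak minus minimum fluorescence over baseline F0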
CHO-K1 Tl ctr: counter-screen for KCNQ2 potentiators: effect in parental CHO-K1 cells; shares compounds with KCNQ2 pot; FluxOR thallium flux fluorescence; zero = vehicle mean+3SD, 100% = vehicle-minus-blank window; activity increase over 3SD of controls, % at 10 µM; 43% of 1,200 active;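 active = signal rise of at least 3 SD above the untreated control mean, in both duplicate wells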;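 also: counter screen of KCNQ2 potentiator hits so any rise reflects channel-independent effects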
KCNQ1 pot spec: selectivity of KCNQ2 potentiators: effect on human KCNQ1; shares compounds with KCNQ2 pot; CHO KCNQ1 stable, FluxOR thallium flux fluorescence; beyond 3SD, as % of vehicle-control signal; activation over 3SD threshold, % at 10 µM; 28% of 1,200 active;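 active = fluorescence ratio rise of at least 3 SD of vehicle wells above their mean, in both replicate wells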
Target sequence (P51787 whole entry, looked up): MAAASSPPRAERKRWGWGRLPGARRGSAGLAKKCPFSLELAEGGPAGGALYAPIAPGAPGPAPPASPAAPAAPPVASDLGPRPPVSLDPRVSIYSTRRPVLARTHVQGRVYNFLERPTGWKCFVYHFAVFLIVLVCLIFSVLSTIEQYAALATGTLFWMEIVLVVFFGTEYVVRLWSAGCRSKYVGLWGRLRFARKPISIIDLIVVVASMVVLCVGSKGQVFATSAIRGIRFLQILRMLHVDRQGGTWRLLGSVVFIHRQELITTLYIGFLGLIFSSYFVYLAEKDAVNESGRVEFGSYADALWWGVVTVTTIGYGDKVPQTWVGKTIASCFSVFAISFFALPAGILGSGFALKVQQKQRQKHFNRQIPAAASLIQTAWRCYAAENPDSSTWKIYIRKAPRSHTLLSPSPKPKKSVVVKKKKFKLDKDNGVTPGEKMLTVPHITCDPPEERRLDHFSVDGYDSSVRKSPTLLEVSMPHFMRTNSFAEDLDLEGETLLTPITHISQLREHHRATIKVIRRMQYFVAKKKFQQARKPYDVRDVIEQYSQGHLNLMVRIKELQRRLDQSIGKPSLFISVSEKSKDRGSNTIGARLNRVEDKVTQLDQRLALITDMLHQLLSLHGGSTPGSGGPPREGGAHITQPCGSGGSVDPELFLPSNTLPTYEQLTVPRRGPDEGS
KCNQ2 pot confirm: rat KCNQ2 channel potentiator confirmation. potentiation, less the hit threshold, % at 10 µM. CHO-KCNQ2 cells, FluxOR thallium flux fluorescence. 68% of 1,200 active. shares compounds with KCNQ2 pot;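 active = fluorescence ratio rising 3 SD or more over the vehicle control mean in both replicates, plus primary screen hit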;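 also: peak minus minimum thallium fluorescence divided by baseline after K/Tl stimulus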
Kir21 spec: mouse Kir2.1 off-target activity of KCNQ2 potentiators | 2% of 1,200 active | activity over 3SD threshold, % at 10 µM | shares compounds with KCNQ2 pot | HEK293 Kir2.1, FluxOR thallium flux fluorescence;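 active = fluorescence ratio rise of at least 3 SD above the vehicle-control mean, seen in both replicates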
KCNQ2 W236L MoA: potentiates the retigabine-insensitive rat KCNQ2 W236L mutant channel | CHO KCNQ2-W236L, automated patch clamp current | AID 2558 | 10% of 940 active | shares compounds with KCNQ2 pot | current increase over 3SD of negative controls (%), hits give high values, % at 25 µM;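 active = current increase at least 3 SD of the untreated controls above them in both duplicate recordings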
A number is an active result; 0 = inactive; - = not tested or not shown.

SMILES	KCNQ2 pot	KCNQ2 inh	Kir21 conf inh	HEK293 Tl flux	others
COc1ccc(N(C(=O)Cn2nnc(-c3ccc(C)o3)n2)C(C(=O)NC2CCCC2)c2ccncc2)cc1 (stereo not drawn)	0	0	-	-
CC(NC(=O)/C(C#N)=C/c1cn[nH]c1-c1ccccc1)c1ccccc1 (stereo not drawn)	-	0	-	-
CCN1CCN(S(=O)(=O)c2ccc(Cl)c(C(=O)Nc3ccccc3N3CCOCC3)c2)CC1	-	0	-	-
CCOC(=O)c1cc(CC)sc1NC(=O)CN1C(=O)C(=O)N(CC(C)C)C1=O	-	0	-	-
O=C(OC(C(=O)NC1CCCCC1)c1ccc(C(F)(F)F)cc1)c1ccco1 (stereo not drawn)	0	0	-	-
COc1ccc(N(CC(=O)NCc2ccco2)C(=O)CNS(=O)(=O)c2ccc(Cl)cc2)cc1	0	0	-	-
Cc1c(Cl)cccc1NC(=O)C(=O)NNC(=O)c1ccccc1F	22	0	0	426%	CHO-K1 Tl ctr=0;KCNQ1 pot spec=0;KCNQ2 pot confirm=73;Kir21 spec=0;KCNQ2 W236L MoA=0
Cc1cc(C)c(S(=O)(=O)/N=C2\C=C(Nc3ccc(C(=O)O)cc3)C(=O)c3ccccc32)c(C)c1	7.9	0	0	0	CHO-K1 Tl ctr=9.1;KCNQ1 pot spec=0;KCNQ2 pot confirm=0;Kir21 spec=0;KCNQ2 W236L MoA=0
Cc1cc(C(=O)OCC(=O)Nc2ccc(F)cc2)c(C)o1	5.7	0	0	0	CHO-K1 Tl ctr=74;KCNQ1 pot spec=0;KCNQ2 pot confirm=0;Kir21 spec=0;KCNQ2 W236L MoA=0
CCOc1cc(CNC2CCCC2)cc(Cl)c1OCc1ccccc1	-	0	34%	134%
COc1ccc(-c2nc(CS(=O)CC(=O)NC3CCCc4ccccc43)c(C)o2)cc1OC (stereo not drawn)	-	0	-	-
O=C(NCCCN1CCOCC1)NC12CC3CC(CC(C3)C1)C2	-	0	-	-
COc1ccc(OCC(O)Cn2c(=N)n(Cc3ccccc3)c3ccccc32)cc1 (stereo not drawn)	-	0	46%	0
C/C(=N\NC(=O)c1cc2ccccc2cc1O)c1cc2ccccc2o1	21	0	0	452%	CHO-K1 Tl ctr=93;KCNQ1 pot spec=0;KCNQ2 pot confirm=69;Kir21 spec=0;KCNQ2 W236L MoA=0
Cc1ccc(-c2ocnc2C(=O)Nc2ccccc2C(=O)N2CCCC2)cc1	0	0	-	-
CC1=CC(C)(C)N(C(=O)CSc2nnc(C)s2)c2ccc(C)cc21	-	0	70.5%	0
CCN(CC)CCCN(C(=O)c1ccco1)c1nc(-c2ccc(C)cc2)cs1	-	0	-	-
CN(C(=O)c1nn(C)c2c1CS(=O)(=O)c1ccccc1-2)c1cccc(Cl)c1	-	0	-	-
Cc1nn(-c2ccccc2)c2ncc(C(=O)c3cc(Cl)ccc3O)cc12	-	0	-	-
CCOC(=O)C1CCN(S(=O)(=O)c2ccc3c(c2)CCN3C(=O)C2CCC2)CC1	-	0	-	-
CN(C)c1nc(NCc2ccccc2)nc(N/N=C/c2ccccc2F)n1	-	0	-	-
COC(=O)C1=C(C)N(Cc2ccccc2)C(=NCCc2ccccn2)N[C@H]1c1cccc(F)c1	0	0	40%	0
COC(=O)CSc1[nH]c2ccc(Br)cc2c1[N+](=O)[O-]	6.5	0	0	0	CHO-K1 Tl ctr=0;KCNQ1 pot spec=0;KCNQ2 pot confirm=0;Kir21 spec=0
CCOC(=O)c1ccc(NC(=S)NC(=O)c2cncc(Br)c2)cc1	-	0	-	-
CC(=O)NC1(C(F)(F)F)NC(=O)N(c2ccc(F)cc2)C1=O (stereo not drawn)	-	0	-	-
SMILES	KCNQ2 pot	KCNQ2 inh	Kir21 conf inh	HEK293 Tl flux	others
COc1ccc(CN2CCCC(C(=O)c3cccc(OC(C)C)c3)C2)cc1Cn1cccn1 (stereo not drawn)	-	0	-	-
CCOc1[nH]n(-c2ccccc2)c(=O)c1C=Nc1ccc(OC)cc1	0	0	-	-
CCCCCOc1ccc(Br)cc1CSC(=N)N	-	0	0	0
COc1ccc(/C=N/NC(=O)c2cccnc2)c(C(=O)O)c1OC	-	0	-	-
N#C/C(=C\c1ccc(Cl)cc1)C(=O)Nc1cccnc1	-	0	-	-
CSc1cccc(NC(=O)c2cccc3cccnc23)c1	-	0	-	-
CCOC(=O)C1(C)Oc2ccc(S(=O)(=O)CC)cc2NC1=O (stereo not drawn)	-	0	-	-
CC(=O)Nc1ccc(NC(=O)c2ccccc2N(C)S(=O)(=O)c2ccccc2)cc1	-	0	-	-
O=c1nc(SCc2ccccc2Cl)nc(-c2ccc(Cl)cc2)[nH]1	11	0	0	148%	CHO-K1 Tl ctr=13;KCNQ1 pot spec=0;KCNQ2 pot confirm=6.1;Kir21 spec=0;KCNQ2 W236L MoA=0
Cc1cc2[nH]c3c(c[n+](C)c4ccccc34)c2cc1C	-	0	0	0
CC1CCCCC1NC(=S)NC(=O)c1cccs1 (stereo not drawn)	8.4	0	0	188%	CHO-K1 Tl ctr=44;KCNQ1 pot spec=23;KCNQ2 pot confirm=15;Kir21 spec=0;KCNQ2 W236L MoA=0
CC(Cc1cccnc1)NC(=O)c1cc(COc2ccc(F)cc2Cl)on1 (stereo not drawn)	-	0	-	-
CC(Oc1ccccc1)c1ccnn1S(=O)(=O)c1ccccc1 (stereo not drawn)	-	0	52.0%	0
CC(C)c1nnc(NC(=O)c2nc(S(=O)(=O)Cc3ccc(F)cc3)ncc2Cl)s1	11	0	0	0	CHO-K1 Tl ctr=0;KCNQ1 pot spec=0;KCNQ2 pot confirm=58;Kir21 spec=0;KCNQ2 W236L MoA=28%
O=C(NCc1ccc(OC(F)(F)F)cc1)C1CC2Cn3c(nc4ccccc43)C2N1c1ccccc1 (stereo not drawn)	-	0	-	-
Brc1ccc(CNCc2cccs2)cc1	-	0	-	-
CN1c2ccccc2C(C)(C)C12C=Nc1c(cc(N3CCOCC3)c3ccccc13)O2 (stereo not drawn)	-	0	-	-
Cc1cccc(-n2ncc3c2CCCC3NC(=O)C2(C(N)=O)CC2)c1C (stereo not drawn)	0	0	-	-
CCN(CC)C(=S)Nc1ccc(Cl)c(Cl)c1	0	0	-	-
Cc1ccc(NC(=O)C[n+]2ccccc2)cc1C	0	0	-	-
Cc1cc(C)c(CN2CCC(N3CCC(C(=O)NCC4CCCO4)CC3)CC2)cc1C (stereo not drawn)	-	0	-	-
S=c1nc(C2CCCCC2)n(-c2ccccc2)[nH]1	11	0	0	262%	CHO-K1 Tl ctr=42;KCNQ1 pot spec=0;KCNQ2 pot confirm=22;Kir21 spec=0;KCNQ2 W236L MoA=0
O=[N+]([O-])c1cc([N+](=O)[O-])c2cccnc2c1Oc1ccccc1O	-	0	62%	65%
O=C(O)c1cc(N/N=C/c2cccc3ccccc23)ccc1Cl	0	0	-	-
CCN(Cc1ccc(C#CCCO)cc1)CC1CCCN(CCc2cccc(F)c2)C1 (stereo not drawn)	-	0	53%	0
SMILES	KCNQ2 pot	KCNQ2 inh	Kir21 conf inh	HEK293 Tl flux	others
COc1cc(/C=C/C(=O)NCc2ccccn2)cc(OC)c1OC	0	0	-	-
O=C1CC2(CCN(C(=O)C3CC(=O)N(c4ccc(F)cc4)C3)CC2)Oc2ccccc21 (stereo not drawn)	0	0	-	-
Clc1ccc(Nc2ccc(Cl)nn2)cc1	6.6	0	0	0	CHO-K1 Tl ctr=17;KCNQ1 pot spec=36;KCNQ2 pot confirm=14;Kir21 spec=0;KCNQ2 W236L MoA=25%
Cc1[nH]c(=S)c(C#N)c(-c2ccco2)c1C(=O)N(C)C	0	0	-	-
CSc1ccccc1NC(=O)CN(C1CCCCC1)S(C)(=O)=O	-	0	-	-
O=C(NCc1ccccn1)c1ccc(Cl)c(NC2=NC3CS(=O)(=O)CC3S2)c1 (stereo not drawn)	-	0	-	-
CC(=O)Nc1cccc(OCC(=O)NC(C)c2ccc3ccccc3c2)c1 (stereo not drawn)	0	0	56%	0
C/C(=N\NC(=O)c1cc2ccccc2cc1O)c1ccccn1	5.9	0	0	166%	CHO-K1 Tl ctr=0;KCNQ1 pot spec=3.0;KCNQ2 pot confirm=0;Kir21 spec=0
O=C(O)CN1C(=O)/C(=C2\C(=O)N(Cc3ccccc3Cl)c3ccccc32)SC1=S	6.15	0	0	0	CHO-K1 Tl ctr=0;KCNQ1 pot spec=0;KCNQ2 pot confirm=0;Kir21 spec=0
COC(CNC(=O)c1ccc2c(c1)ncn2-c1cccc(C)c1)OC	-	0	-	-

Compound activity as filed in PubChem.
